# NPC1 prom act: activates the NPC1 promoter | Potency, µM (doses to about 9.22 µM), for the others: top-dose activation, most hits filed as activators | Huh7 NPC1 promoter luciferase reporter, 24 h | 2.4% of 320,000 active | AID 485313; also: % of control where 0% means no effect; nearly all actives have a fitted effect of over 60% in size
#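 Huh7 reporter cells (NPC1 promoter driving luciferase) are dosed with compound for 24 h at 37 °C, 5% CO2; luciferase detection reagent is then added and luminescence measured after 10 min at ambient temperature.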
# Rab9 prom act: activates the Rab9 promoter. Huh7 Rab9 promoter-luciferase reporter, luminescence, 24 h. AID 485297. Potency, µM (top dose mostly 9.22 µM), inactives show top-dose activation, negative = inhibition, most hits filed as activators. 2.8% of 320,000 active; also: % of control where 0% means no effect; nearly all actives have a fitted effect of over 60% in size
#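 Using Huh7 cells stably transfected with Rab9 promoter–luciferase, compounds were incubated 24 h at 37 °C, 5% CO2; luciferase luminescence was read 10 min after reagent addition.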
# ELG1 genotox: genotoxicity induction in ELG1-luciferase HEK293T cells. HEK293T ELG1-luciferase reporter, luminescence, 16 h. Potency, µM (top dose mostly 46 µM), without a hit: top-dose activity change, positive = activation, usual class: activators. 1.3% of 330,000 active; also: % of control where 0% means no effect; nearly all actives have a fitted effect of over 60% in size
#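 16 hr compound incubation (37 °C, 5% CO2) of HEK293T cells carrying luciferase-tagged ELG1; luciferase then measured by ONE-Glo luminescence after 30 min at RT.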
# FLuc counter: counter-screen for miR-21 project: firefly luciferase inhibitors or activators; purified FLuc, Km substrates, luminescence inhibition; P08659; 6.9% of 360,000 active; Potency, µM (top dose mostly 57.5 µM), inactives show top-dose activity change, negative = inhibition, usual class: inhibitors;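 also: plate controls were vehicle for no effect and reference inhibitor for full effect; nearly all actives have a fitted effect of over 55% in size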
# Target sequence (P08659 whole entry, looked up): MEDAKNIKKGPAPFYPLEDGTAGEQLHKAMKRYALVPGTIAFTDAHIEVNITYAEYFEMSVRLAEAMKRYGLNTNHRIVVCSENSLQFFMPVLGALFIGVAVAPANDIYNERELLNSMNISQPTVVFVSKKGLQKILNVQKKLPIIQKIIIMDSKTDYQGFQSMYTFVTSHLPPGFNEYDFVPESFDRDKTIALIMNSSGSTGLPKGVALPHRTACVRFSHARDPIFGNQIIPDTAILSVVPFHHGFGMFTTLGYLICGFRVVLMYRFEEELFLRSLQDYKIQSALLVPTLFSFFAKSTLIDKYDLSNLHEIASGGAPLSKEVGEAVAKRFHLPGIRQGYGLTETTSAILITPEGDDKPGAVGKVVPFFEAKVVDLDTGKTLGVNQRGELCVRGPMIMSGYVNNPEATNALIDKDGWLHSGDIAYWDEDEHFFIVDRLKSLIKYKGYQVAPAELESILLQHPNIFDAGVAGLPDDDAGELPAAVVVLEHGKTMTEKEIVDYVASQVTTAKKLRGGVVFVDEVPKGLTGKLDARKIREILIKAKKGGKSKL
#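 Purified P. pyralis luciferase, 10 nM final, with Km-level 10 uM D-luciferin and 10 uM ATP in 50 mM Tris acetate pH 7.5, 10 mM Mg acetate, 0.01% Tween-20, 0.05% BSA; 6-point qHTS titration about 60 µM downward; luminescence read.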
# SMN2 splice up: enhancers of SMN2 splice variant expression. HEK293 SMN2-luciferase splicing reporter, luminescence, 30-36 h. Potency, µM (top dose mostly 46.1 µM), without a hit: at the highest dose activity change, positive = activation, usual class: activators. 2.8% of 210,000 active; also: % of control where 0% means no effect; nearly all actives have a fitted effect of over 55% in size
#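 HEK293 cells carry an SMN2 […]–luciferase reporter in which exon 7 inclusion puts luciferase in frame. Cells were plated 10-12 h before compound addition, then incubated 30-36 h at 37C. ONE-Glo luminescence was read; sodium butyrate at 4.5 mM final served as control.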
# Numbers without * were called inactive; ? = inconclusive; · = no result shown; [ ] = dose if it differs, or a comment. This is a sample that favours compounds with a hit; in the whole collection about 7.4% have one here. Calls follow the shape of the dose curve; as a rule, active = well fitted curve in the direction sought with a large enough effect; inconclusive = small, poorly fitted or top-dose-only effect, or another doubt; inactive = no such curve, though single readings can be large; an effect the other way counts as inactive or inconclusive. Potency is read from the fitted curve at half-maximal effect.
SMILES,NPC1 prom act,Rab9 prom act,ELG1 genotox,FLuc counter,SMN2 splice up
Cc1ccc(-c2nc3cc(N)ccc3o2)c(C)c1,?,0.562µM*,2.59µM*,0.675µM*,?
O=C(N/N=C/c1cc(Br)c(Br)o1)c1cccnc1,-7.7%,-6.3%,6.2%,-12.3%,6.4%
Cc1nc(NC(=O)/C=C/c2ccccc2)sc1C(=O)Nc1ccccc1Cl,1.0%,-5.8%,12.0%,12µM*,12.9%
Cc1ccc(C(=O)Nc2ccc3c(c2)nc(CCNC(=O)c2ccco2)n3C)cc1,3.55µM*,3.55µM*,?,?,·
COc1cc(C(=O)CSc2nccn2C)cc(OC)c1OC,-0.4%,7.8%,11.0%,-1.1%,·
CCn1cc(Cl)c(C(=O)Nc2cccc(C(F)(F)F)c2)n1,8.7%,27.7%,-13.9%,?,-6.1%
Cc1nnsc1C(=O)N/N=C/c1c(F)cccc1Cl,1.5%,12.4%,1.1%,-1.2%,2.4%
c1ccc(-c2ncc(CSc3nncn3-c3ccccc3)s2)cc1,0.5%,1.0%,-0.1%,-0.3%,-55.1%
COc1cc(OC)cc(C(=O)Nc2cccc(C(C)=O)c2)c1,14.6%,18.3%,?,?,9.9%
COc1ccc(C(=O)N/N=C/C(Br)=C/c2ccccc2)cc1,8.8%,19.4%,-2.2%,3.01µM*,11.3%
CC(Cc1cccnc1)NC(=O)c1cc(COc2c(F)cccc2F)on1 (stereo not drawn),-5.6%,11.5%,-8.0%,3.8%,·
CNC(=O)c1c(NC(=O)C2=COCCO2)sc2c1CCCC2,1.9%,4.8%,17.4%,16.9µM*,·
CC(C)(C)c1ccc(S(=O)(=O)NCc2ccc3c(c2)CCN3C(=O)c2ccccc2)cc1,·,·,·,-7.0%,·
O=C(/C=C/c1ccco1)N1CCCC(c2ccccc2)C1 (stereo not drawn),-0.6%,22.4%,3.8%,?,-6.4%
CCOCc1nnc(NC(=O)c2cccc(OC)c2)s1,15.1%,12.9%,13.0%,?,?
Cc1cc(C)c2c(n1)sc1c(=O)n(CC(=O)c3ccccc3)cnc12,?,?,?,10.7µM*,·
Nn1c(SCC(=O)Nc2ccc3c(c2)OCCO3)nncc1=O,-0.6%,16.5%,0.2%,21.3µM*,·
COc1ccc(OCCSc2nc(N)cc(N)n2)cc1,3.98µM*,3.98µM*,0.731µM*,21.3µM*,-6.5%
COc1cc([N+](=O)[O-])ccc1N/C=C/C(=O)c1cccs1,0.501µM*,1.12µM*,?,0.12µM*,1.58µM*
COC(=O)c1sccc1NC(=O)Nc1ccc(OC)cc1,17.8%,20.3%,?,1.69µM*,·
Cc1cnc(NC(=O)Cc2ccccc2Cl)s1,-1.8%,2.9%,8.4%,3.5%,·
COc1ccc(C(=O)/C=C\N2CCOCC2)cc1,13.6%,15.1%,?,23.9µM*,·
O=C(Nc1ccccn1)c1ccc(C(=O)c2ccccc2)cc1,3.55µM*,2.51µM*,4.61µM*,4.26µM*,·
O=C(Cn1cnc2c(oc3ccccc32)c1=O)Nc1ccccc1C(F)(F)F,·,·,·,-18.1%,·
CCOc1ncccc1C(=O)OCC(=O)c1ccccc1,-2.8%,-2.9%,-0.8%,?,9.1%
SMILES,NPC1 prom act,Rab9 prom act,ELG1 genotox,FLuc counter,SMN2 splice up
COCn1c(-c2cccc(Br)c2)nc2ccccc21,1.8%,21.7%,?,16.9µM*,·
CCOC(=O)CNC(=O)CSc1nnc(NC(=O)c2ccc3c(c2)OCO3)s1,3.55µM*,3.16µM*,3.26µM*,0.953µM*,·
c1ccc(Cc2nnc(-c3ccccc3)o2)cc1,?,?,3.26µM*,23.9µM*,?
COc1ccc(C(=O)NCCc2csc(-c3ccc(Cl)cc3)n2)cc1,·,·,·,12µM*,·
NC(=O)c1ccccc1NC(=O)CCCc1ccccc1,20.8%,19.6%,2.7%,?,·
CCOC(=O)C1CCCN(CCC(=O)Nc2ccc(OC)cc2OC)C1 (stereo not drawn),·,·,·,2.1%,-4.0%
COc1ccc(-c2ccc(NS(=O)(=O)c3ccccc3Cl)cc2)nn1,·,·,·,-16.5%,·
COc1cccc2sc(Nc3nnc(-c4ccc(F)cc4)o3)nc12,-2.7%,-9.5%,?,23.9µM*,6.3%
CCCCCCCC/C=C\CCCCCCCC(N)=O,·,·,·,·,-9.6%
NS(=O)(=O)c1ccc(N=NN2CCCCC2)cc1,?,?,11.4%,16.9µM*,·
COc1ccc(N2CCN(Cc3nnc(-c4cccc(Br)c4)o3)CC2)cc1,·,·,·,3.4%,12.7%
CCN(CCn1cccn1)C(=O)c1cc(COc2ccc(F)cc2Cl)on1,-0.8%,-3.0%,-0.2%,?,-7.5%
CC(=O)Nc1ccc(C2C(=O)c3ccccc3C2=O)cc1,?,?,23.1µM*,2.13µM*,·
Clc1cccc(-c2ccc(C=Nc3ccc(N4CCOCC4)cc3)o2)c1,3.1%,-11.4%,3.1%,10.7µM*,-28.2%
O=C(Nc1ccsn1)c1ccc(Cl)cc1Cl,3.16µM*,?,?,?,·
COc1ccc(NC(=O)c2ccc3c(c2)N(C)CCS3)cc1,2µM*,3.98µM*,?,3.38µM*,·
Cc1cccnc1NC(=S)NC(=O)/C=C/c1ccco1,2.5%,?,?,?,12.8%
COc1ccc(/C=C/C(=O)NC(=S)NNC(=O)c2cccnc2)cc1,-1.3%,-1.1%,-0.4%,23.9µM*,4.4%
COc1ccc(-n2c(=O)c3sc4ccccc4c3n(CC(=O)NC3CCCCC3)c2=O)cc1,·,·,·,-2.1%,-14.9%

# Compound activity deposited in PubChem by National Center for Advancing Translational Sciences (NCATS).
